Hit rate of the full screen: of about 69,000 compounds, about 8,600 (12%) showed an effect of 50% or more. The full list was thinned out, with strong results kept by preference.
Tested on: Plasmodium berghei
Assay: Screen against P. berghei liver stage (PbLuc), transformed with Luciferase, at 10uM
Assay type: functional, HepG2
Conditions: tested at 10 uM

Compound	INHIBITION [%]
O=C(O)C1(Cc2ccccc2Cl)CCN(c2ncnc3[nH]ccc23)CC1	43.3
CC(=O)Nc1ccc(OCc2noc(C(=O)N3CCCCCC3)n2)cc1	64.7
CN1CCN(Cc2cnc3n2CCN(C(=O)c2ccnnc2)C3)CC1	32.2
CCN(CC)C(=O)c1ccn(COc2ccc(F)cc2)n1	1.04
CCOC(=O)NCCC(=O)NC(C)(C)c1ccc2c(c1)OCCO2	-15.7
O=C(CCn1cnnn1)N1CCCC(CO)(CCc2ccccc2)C1 (centres undefined)	39.8
CC(NC(=O)NCCn1ccnc1)c1ccc2c(c1)CCC(=O)N2 (centres undefined)	-15.5
CC(C)(C)c1nc(CN(CCO)Cc2cc(Br)ccc2F)no1	-38.2
Cc1nc(CN2CCCC(NCCOc3cccc(C#N)c3)C2)no1 (centres undefined)	0.914
CCn1ccnc1CN1CCN(CCOc2cccc(C#N)c2)CC1	23.2
CCC1CCCN(C(=O)Cc2csc(-c3ncccn3)n2)C1 (centres undefined)	14.7
CCc1nccn1C1CCCN(C(=O)c2ccnc(N(C)C)c2)C1 (centres undefined)	65.85
O=C(c1cccnc1)N1Cc2nccn2CC(COc2cccnc2)C1 (centres undefined)	9.51
CCOCCOc1ccccc1C(=O)N1CCCC(c2ncc[nH]2)C1 (centres undefined)	-7.35
Cc1nc(C2CCN(C(=O)c3cc(C4CC4)[nH]n3)CC2)no1	11.9
Cc1nnc(CN2CCCC(CCc3ccccc3C(F)(F)F)C2)o1 (centres undefined)	27.2
CSCC[C@@H](CO)Nc1ccc(-c2nc(-c3ccccc3C)no2)cn1	36.5
Cc1noc(C2CCN(C(=O)c3cc(Cl)c(Cl)n3C)CC2)n1	16.6
O=C(c1ccccn1)N1CCN(c2ccc(-n3cccc3)nn2)CC1	27.6
CC(=O)N1CCCC(Cc2cnc(-c3c(C)nn(C)c3C)cn2)C1 (centres undefined)	-10.4
O=C1NC2(CCN(Cc3ccccc3Cl)CC2)CC1c1ccccc1 (centres undefined)	68.4
CN(CC(F)(F)F)C(=O)Cn1cc(NC(=O)C(C)(C)C)cn1	-0.551

Compound	INHIBITION [%]
Cc1csc(CCNC(=O)N2CCC(n3cccc3)CC2)n1	-6.04
CCc1ccc(C(=O)NCc2cccc(S(=O)(=O)NC)c2)o1	-14
CC1CN(C)CCN1C(=O)c1cccn1Cc1ccncc1 (centres undefined)	8.08
O=C(NCCn1nc(C2CCNC2)c2cccnc21)C1CCC1 (centres undefined)	13.5
COCC1c2nnn(CC3CC3)c2CCN1Cc1ccncc1 (centres undefined)	4.68
CCn1cc(CN(C)S(=O)(=O)c2ccc(Cl)cc2)cn1	-64.7
CN1CC=C(c2noc(CCC(=O)N3CCCC3)n2)CC1	41.6
CCn1cc(NC(=O)c2cc(C)nc(N3CCOCC3)n2)cn1	15.35
CC(C)Nc1ncnc2c1CCN(c1cc(C(F)(F)F)ncn1)CC2	60.3
CNCc1ccc([C@@H]2CN(C(C)=O)C[C@H]2C(N)=O)cc1	-2.46
Cc1ncc2c(n1)CN(CCCOc1ccc(C#N)cc1)CC2	19.2
CNc1nc(CNC(=O)Nc2ccc(OC(C)C)cc2C)cs1	57.2
Cc1noc(C)c1C1CCCN1C(=O)CN1C(=O)OC(C)(C)C1=O (centres undefined)	40.7
CC(=O)N1CCC2(CCN(C(=O)c3ccc(F)c(C(F)(F)F)c3)C2)C1 (centres undefined)	17.1
O=C(NCc1ccc(-n2cncn2)nc1)c1cc(Cl)c2c(c1)OCCO2	9.54
Cc1c(Cl)c(C(=O)NN2CCOCC2)nn1C	55.7
Cc1cc(NC(=O)NCC(c2ccccc2)N2CCOCC2)n(C)n1 (centres undefined)	-2.53
Cc1cc(C(F)(F)F)c2c(C3CCN(S(=O)(=O)N(C)C)CC3)noc2n1	60.8
Cc1cc(Cl)ccc1C(=O)N1C[C@H](C2CC2)[C@@H](N)C1	32.2
CC1(C)CN(c2cc(C3CC3)ncn2)C[C@]1(C)O	-1.04
CNS(=O)(=O)c1cccc(CNc2cc(C(F)(F)F)ccn2)c1	45.4
N#Cc1cc(NC(=O)c2ccccc2)ccc1N1CCC(O)CC1	-4.86

Compound	INHIBITION [%]
CCCNc1c(NC(=O)NCCOC)c(=O)oc2ccccc12	-24.7
Cc1nnsc1CN1C[C@H]2CC[C@@H](C1)N(Cc1ccccc1)C2	60
Cc1nc2ccccc2c(=O)n1CCCC(=O)N1CCNC(=O)CC1	4.37
CN1CC(c2ccccc2)CC12CCN(C(=O)c1ccc(Cl)cc1)CC2 (centres undefined)	37.6
CC(C)c1nc(CN2CCCN(Cc3nccn3C)CC2)no1	-23.8
Cc1noc(C(C)C)c1C(=O)NCc1cccc(N(C)C)c1	6.14
Cn1ccnc1-c1ccc(NCCC2COc3ccccc3O2)nn1 (centres undefined)	34
CN1CC2(CCN(C(=O)c3ccc4c(=O)n(C)cnc4c3)CC2)CC1=O	32.5
CC(C)NC(=O)[C@]12COC[C@H]1CN(Cc1cnn(C)c1)C2	-1.36
c1csc(CCC2CCCCN2Cc2noc(C3CC3)n2)c1 (centres undefined)	34.9
CCN(CC)C(=O)c1ccc(Cl)c(NC(=O)c2cc[nH]n2)c1	9.41
Cc1nc(C)n(C2CCCN(C(=O)CCOc3cccc(F)c3)C2)n1 (centres undefined)	33.3
Oc1cc(CNCCCN2CCCC2)nc2ccc(F)cc12	62.8
COC(=O)c1cccc(C(=O)N2CCN(c3cc(C)ccc3C)CC2)n1	-19.4
CCN1CCC(CC(=O)N2CCn3cccc3C2c2cccnc2)CC1 (centres undefined)	18.9
CCc1nc(C(=O)N2CCCC2)nn1-c1ccccc1Cl	67.3
CC(C)(C)C1SCC(=O)Nc2c1c(O)nn2C1CCCC1 (centres undefined)	48
CCCn1ccnc1CN1CCCC1c1cccc(-n2ccnc2)n1 (centres undefined)	42.4
CS(=O)(=O)N1CCC[C@]2(C[C@@H](Oc3ncccc3F)CO2)C1	26.2
COc1ccc(C)cc1C(C(=O)O)N1CCN(Cc2ccccn2)CC1 (centres undefined)	26.7
Cc1ccc(Br)c(S(=O)(=O)NCc2ccnn2C)c1	-24.4
CCOCc1cnc2n1CCN(C(=O)Cc1ccccn1)C2C (centres undefined)	37.8

Compound	INHIBITION [%]
Cc1nccn1-c1ccc(N2CCC(N[C@H](C)C(C)C)CC2)cc1	43
CCCc1nc(C(C)(C)NC(=O)C2CC(=O)N(C3CCCC3)C2)no1 (centres undefined)	-15.5
c1ccc([C@@H]2CN(Cc3cccnc3)C[C@H]2c2cc[nH]n2)cc1	27.2
Cc1c[nH]nc1C1CCCN(c2cnccn2)C1 (centres undefined)	4.73
O=S(=O)(N1CCC(n2cccc2)CC1)N1CCCC1c1ccco1 (centres undefined)	66.1
O=C1CCSCC(C(=O)NCc2nc(-c3ccccc3)no2)N1 (centres undefined)	14.3
Cc1noc(C)c1-c1ccc(C2CCCN2C(=O)c2cccnc2)nc1 (centres undefined)	-5.71
COCCNC(=O)[C@@]12CCO[C@@H]1CCN(Cc1scnc1C)C2	8.67
O=C(Cc1cccc(F)c1)N1C[C@H]2CN(Cc3ccccn3)C[C@H]2C1	9.97
CN(C)C(C(=O)NCc1cc(C(C)(C)C)n[nH]1)c1ccc(F)cc1 (centres undefined)	50.2
CN1CCN(c2nsc(-c3cccnc3)c2C#N)CC1	62.3
CCCOc1ccc(C2SCC(=O)Nc3c2c(=O)[nH]n3C(C)C)cc1 (centres undefined)	15.1
Cc1noc(C)c1-c1cncc(C2CCCN2Cc2c[nH]cn2)n1 (centres undefined)	32.8
CCC1CN(Cc2cccc(C(=O)N(C)C)c2)CCN1CCOC (centres undefined)	-34
Cc1cnc(NC(=O)N2CCCC2)s1	-1.58
CN1CCN(CCCN(C)S(=O)(=O)CC2CCCCC2)CC1	54.4
Cc1ccc2c(c1)CCC2NCc1c(C)nn(CCO)c1C (centres undefined)	-40.4
CCC(=O)Nc1nnc(CCOc2ccccc2OC)s1	-23.8
CN1CCCC1CCn1ccnc1-c1ccc2ccccc2n1 (centres undefined)	72.3
Cc1ccnc(C2CN(c3ncccn3)C2)n1	25.15
CCN(CC)C(=O)N1CCN(C(=O)C2CCCc3[nH]ncc32)CC1 (centres undefined)	67.5
CC(C(=O)NC1CC1)n1nc(-c2cccs2)cc(N)c1=O (centres undefined)	23.9

Compound	INHIBITION [%]
CNc1nccnc1C1CN(Cc2ccc3[nH]ccc3c2)CCO1 (centres undefined)	21.1
N#Cc1cccc(C(=O)NC2CCc3c(ccc(=O)n3CC3CC3)C2)c1 (centres undefined)	-19.2
CCCN1CCC(c2nc3ccc(-c4ccncc4)cn3n2)CC1	16.8
CN(C)c1cnn(Cc2nc3ccccc3n2C)c(=O)c1	29.4
CN(C)[C@@H]1CCN(C(=O)NC2CCCC2)[C@H]1Cc1ccncc1	23.3
Cc1ccoc1C(=O)N1CCn2cc(CN3CCCC3)nc2C1	28.7
CCOC(C)c1noc(CN2CCN(c3nnc(C)s3)CC2)n1 (centres undefined)	65.8
COCCN(C)C[C@H]1C[C@H](CO)CN(C(=O)c2ccc(=O)n(C)c2)C1	50.7
O=C(C1CC1)N1CCN2C[C@@H](CO)[C@H](c3ccccc3)[C@H]2C1	49.5
CCCc1nc(N2CCN(CC)CC2)c2c(n1)c(C)nn2CC	33.5
CCCc1nc(N2CCCC3(CCNC3)C2)c2cnn(C)c2n1 (centres undefined)	47.1
COCCN1CCc2cc(C(=O)O)c(NCC3CC3)nc2CC1	-17.2
CCc1c(C(=O)N2C[C@@H]3CC[C@H]2CN(c2cnccn2)C3)csc1C	-59.5
Cc1nc(C)n(CC2CCCN(CC(=O)Nc3nncs3)C2)n1 (centres undefined)	12.4
O=C(CCc1ccncc1)NCCOc1ncc(Cl)cc1Cl	3.87
O=C(NCCc1noc(C2CCCC2)n1)c1cn2ccsc2n1	47.2
Cc1cc(CN2CCCC2c2noc(C(C)C)n2)on1 (centres undefined)	47
Cc1nc(CN(C)CC2CCCN2c2cccnn2)nc2ccccc12 (centres undefined)	60.9
CNC(=O)NC(=O)CCN1CCN(c2ccc(C(=O)OC)cc2)CC1C (centres undefined)	23.7
CN1CCCC(CCC(=O)N2CCc3sc(C(=O)N(C)C)cc3C2)C1 (centres undefined)	73.6
O=C(N[C@@H]1CN(c2ncccn2)C[C@@H]2CCCO[C@@H]21)c1cnccn1	20.2

From ChEMBL document CHEMBL4513216, “Probing the Open Global Health Chemical Diversity Library for Multistage-Active Starting Points for Next-Generation Antimalarials” (ACS Infect Dis, 2020)
